KCNQ2 inh = KCNQ2 (rat) channel inhibition; CHO-K1 KCNQ2, FluxOR thallium flux, 20 min; stronger effect = lower value; 310,000 compounds, 1.1% hits; B-score at 10 µM; O88943;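 active means fluorescence ratio B-score at most minus 3 library SDs, with starting brightness B-score within 2 library SDs, cut at about -5.5 in these data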
Target sequence (O88943 whole entry, looked up): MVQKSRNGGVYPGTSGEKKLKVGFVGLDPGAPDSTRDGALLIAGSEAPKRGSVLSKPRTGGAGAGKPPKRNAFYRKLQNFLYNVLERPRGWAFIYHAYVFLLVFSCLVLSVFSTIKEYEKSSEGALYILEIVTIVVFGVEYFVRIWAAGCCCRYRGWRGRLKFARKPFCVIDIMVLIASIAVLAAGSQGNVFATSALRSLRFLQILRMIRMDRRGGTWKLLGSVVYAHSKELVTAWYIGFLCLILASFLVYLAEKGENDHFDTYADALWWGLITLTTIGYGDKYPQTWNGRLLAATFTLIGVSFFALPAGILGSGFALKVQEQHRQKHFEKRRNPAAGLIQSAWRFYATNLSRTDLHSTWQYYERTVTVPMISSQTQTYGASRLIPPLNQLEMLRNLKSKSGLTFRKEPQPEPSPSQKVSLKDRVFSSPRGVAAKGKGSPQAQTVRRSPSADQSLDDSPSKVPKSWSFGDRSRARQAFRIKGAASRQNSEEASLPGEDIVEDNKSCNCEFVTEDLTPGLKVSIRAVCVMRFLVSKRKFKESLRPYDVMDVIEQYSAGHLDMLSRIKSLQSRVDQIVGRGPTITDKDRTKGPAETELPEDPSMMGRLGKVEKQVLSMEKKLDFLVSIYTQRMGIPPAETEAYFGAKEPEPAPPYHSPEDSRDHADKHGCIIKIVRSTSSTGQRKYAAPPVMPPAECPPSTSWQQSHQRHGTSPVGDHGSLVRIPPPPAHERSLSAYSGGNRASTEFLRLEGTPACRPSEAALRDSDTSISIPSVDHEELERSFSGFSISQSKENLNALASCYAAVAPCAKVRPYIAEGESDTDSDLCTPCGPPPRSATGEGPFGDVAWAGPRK
KCNQ2 pot = enhances the rat KCNQ2 potassium channel | O88943 | CHO-K1 KCNQ2, FluxOR thallium flux fluorescence; stronger effect = higher value | B-score at 10 µM | 310,000 compounds, 0.54% hits | AID 2239;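 active means fluorescence ratio B-score at least 3 SD of library B-scores, with initial fluorescence B-score within 3 of them, cut at about 5.3 in these data; same plate scores as AID 2156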;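 further: B-score of peak minus minimum over baseline fluorescence ratio after K+ and Tl+ stimulus; positive B-score means potentiation of KCNQ2 with more thallium influx and brighter signal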
The depositor's hits bear a star; i = inactive; x = no result given. Hits are enriched below; roughly 1.6% of the tested compounds scored in any of these assays.

SMILES	KCNQ2 inh	KCNQ2 pot
CC[C@H]1CC2CN3CCc4c([nH]c5c([C@H]6C[C@H]7[C@H](CC)CN(C)[C@@H](Cc8c6[nH]c6ccccc86)[C@H]7C(=O)OC)c(OC)ccc45)C(C(=O)OC)(C2)C13	-7.51*	-7.51
CSc1n[nH]c(-c2sccc2OCc2ccc(C)cc2)n1	-6.14*	-6.14
CC(C)(C)NCCOCCOc1ccccc1-c1ccccc1	i	1.74
N#Cc1nc(Cc2ccccc2)oc1N1CCC(C(N)=O)CC1	i	0.04
O=C(CSc1nc2ccccc2n1Cc1ccccc1)N/N=C/c1ccccc1C(=O)O	i	0.51
COc1ccc(C(C)=O)cc1CN1C(=O)NC2(CCCCCC2)C1=O	i	x
CCOC(=O)c1cc(C)n(S(=O)(=O)c2ccc(C)cc2)c1C	-6.56*	-6.56
CCCc1ccc(S(=O)(=O)N2CCN(Cc3ccco3)CC2)cc1	-5.87*	-5.87
COc1cc(C2NC(=S)NC(c3ccccc3)=C2C(C)=O)ccc1O (configuration not stated)	i	0.16
CCOC(=O)c1ccc(S(=O)(=O)N2CCN(CC(=O)NC(=O)NC3CCCCC3)CC2)cc1	-5.62*	-5.62
Cc1ccccc1-n1nc2c(c1NC(=O)c1ccco1)CS(=O)(=O)C2	i	0.64
C=CCn1c(NCc2ccc(OC)cc2)nc2ccccc21	i	x
O=C(NCCc1cn2ccccc2n1)c1cc(COc2ccc3ncccc3c2)on1	-6.04*	-6.04
COc1ccc(C=C2C(=O)OC(C)(C)OC2=O)cc1OC	i	x
CCCSc1nc(-n2ncc(C#N)c2N)c2c3c(sc2n1)CCC(C)C3 (configuration not stated)	i	x
COc1ccc(C2C(C#N)=C(N)N(c3sc4c(c3C#N)CCCC4)C3=C2C(=O)CC(C)(C)C3)cc1 (configuration not stated)	i	x
COc1cc(C(=O)NC(C)CCn2cccn2)ccc1OC1CCN(C(C)=O)CC1 (configuration not stated)	i	0.64
O=C(Cc1ccc(Cl)cc1)Nc1ccccc1Sc1ccccc1	i	7.78*
CSc1ccc(S(=O)(=O)Nc2ccc(S(=O)(=O)Nc3ccc(C)cc3)cc2)cc1	i	x
COc1ccccc1N1CCN(C(=O)C(C)N(c2ccc(C)cc2)S(C)(=O)=O)CC1 (configuration not stated)	i	x
COC(=O)C(Cc1ccc(OC(=O)c2ccccc2C)cc1)N1Cc2ccccc2C1=O (configuration not stated)	-5.86*	-5.86
Cc1sc(NC(=O)c2ccco2)c(C(c2ccccc2)N2CCC(C)CC2)c1C (configuration not stated)	i	0.97
COC(=O)c1cc(S(=O)(=O)NCCc2ccccc2)c[nH]1	i	x
CC1CCCC(NS(=O)(=O)c2cccc3nsnc23)C1C (configuration not stated)	i	0.77
CCn1nc(C(=O)OCC(=O)c2ccc(F)cc2)c2ccccc2c1=O	i	1.12
SMILES	KCNQ2 inh	KCNQ2 pot
COc1ccccc1CCn1cnc2c3cc(C)ccc3n(C)c2c1=O	-7.4*	-7.4
Cc1cc(C)n2nc(SCC(=O)c3cccs3)nc2n1	i	x
O=C(Nc1ccc(CN2CCOCC2)cc1)c1ccccc1F	i	x
COc1ccc(NC(=O)CN(C)CC(=O)Nc2ccccc2SC)cc1	i	0.42
O=C(Nc1nnc(SCc2ccc(F)cc2)s1)c1cccnc1Cl	i	x
COc1ccccc1CN(C)C(=O)C(c1ccccc1)c1ccccc1	-5.63*	-5.63
COC(=O)c1ccc([C@H](NC(=O)c2ccco2)[C@]2(C)C[C@H]2C2CCCCC2)cc1	-5.98*	-5.98
N#CCSCC(=O)Nc1ccc(Cl)cc1	i	0.01
O=C(O)c1ccccc1-c1ccc(/C=C/c2cc(C(F)(F)F)[nH]c(=O)n2)o1	i	x
CCCCN(C(=O)/C=C/c1ccccc1)C1CCS(=O)(=O)C1 (configuration not stated)	i	0.07
CCc1nc(N2CCCCC2C)c2oc3ccccc3c2n1 (configuration not stated)	-7.47*	-7.47
CCOC(=O)c1ccccc1NS(=O)(=O)c1ccc(C)cc1	i	x
Cc1cc(OCc2cc(C(=O)NCCN3CCCCC3CO)no2)cc(C)c1Cl (configuration not stated)	-7.87*	-7.87
Cc1cccc(C)c1NC(=O)CSc1nc2ccccc2c(=O)[nH]1	i	0.12
Cc1ccc(C(=O)NCCOC23CC4CC(CC(C4)C2)C3)cc1	-6.03*	-6.03
CCOc1cc(CNCCc2ccc(S(N)(=O)=O)cc2)ccc1OCc1ccccc1	i	x
COc1ccc(-c2nc3ccc(C)cn3c2NCc2ccc3c(c2)OCO3)cc1	i	0.61
Cc1c(C)n(C)c2ccc(C(=O)N3CCN(c4ccccn4)CC3)cc12	i	x
COc1ccc(N(C)C(=O)CCC(=O)Nc2ccc3nc(N4CCOCC4)cc(C)c3c2)c(OC)c1	-7.79*	-7.79
Cc1cccc(NC(=O)CCC(=O)N/N=C/c2ccco2)c1	i	x
Cc1sc(NC(=O)c2ccco2)c(C(=O)c2ccc(Cl)cc2)c1C	i	x
O=C(CCN1C(=O)c2cccc3cccc(c23)C1=O)NC1CCS(=O)(=O)C1 (configuration not stated)	i	x
CC(O)(C#CCN1CCOCC1)c1ccccc1 (configuration not stated)	i	0.49
Nc1ccccc1SCc1ccccc1Cl	i	x
Cc1ccc(N(CCC(=O)O)S(=O)(=O)c2ccccc2)cc1	i	0.81
SMILES	KCNQ2 inh	KCNQ2 pot
CCCCN(S(=O)(=O)c1ccccc1)S(=O)(=O)c1ccccc1	-6.03*	-6.03
Cc1ccc(CC2C(=O)N(c3cc(Cl)ccn3)C(=O)C2C)cc1 (configuration not stated)	i	x
Cc1cc(C)n(-c2nc3ccccc3nc2N2CCC(C)CC2)n1	-6.76*	-6.76
O=C1C=CC(=O)N1N(c1ccccc1)c1ccccc1	-6.24*	-6.24
Cc1cccc(C(=O)NCC2CCCO2)c1 (configuration not stated)	i	0.22
CCOC(=O)c1cc2c(=O)n3ccccc3nc2n(Cc2ccco2)c1=NC(=O)c1ccccc1OCC	i	x
O=C(NN1C(=O)/C(=C/c2cccc(O)c2)SC1=S)c1ccccc1O	-8.27*	-8.27
CC1=C(C(=O)OCc2ccccc2)C(c2ccccc2-c2ccccc2)NC(=O)N1CCCCCC(=O)O (configuration not stated)	i	x
Cc1nc(N2CCN(c3ccccn3)CC2)c2c(C)c(C(=O)Nc3ccc(Br)cc3C)sc2n1	-5.98*	-5.98
COc1ccc(S(=O)(=O)NCCSCc2ccco2)cc1C	i	x
CS(=O)(=O)NCCSCc1ccc(Cl)cc1	i	2.01
O=C(CSc1ncn[nH]1)N1N=C(c2ccc(Cl)cc2)CC1c1ccco1 (configuration not stated)	i	x
COc1ccc(C(CCN2CCCC(C)C2)c2c(OC)cc(OC)c3c(-c4ccccc4)cc(=O)oc23)cc1 (configuration not stated)	-5.95*	-5.95
O=C(CSc1nc2ccccc2s1)NC1CCCC1	i	1.42
NC(N)=N/N=C/c1cccc([N+](=O)[O-])c1O	i	x
O=C(CNC(c1ccccc1)c1ccccc1)NCc1ccccc1Cl	-5.98*	-5.98
O=C(O)c1ccccc1C(=O)Nc1ccc(Oc2ccc3ccccc3c2)cc1	i	x
COc1ccc(OC)c(NC(=O)CSc2nnc(-c3ccncc3)s2)c1	i	x
O=C(CSc1nc2ccsc2c(=O)n1NC(=O)c1ccccc1)Nc1nccs1	i	x
S=C1NC2=C(CCC/C2=C\c2ccccc2)C(c2ccccc2)N1 (configuration not stated)	i	0.15
COc1cccc(CN(C)C(=O)c2cc(COc3ccc4ncccc4c3)on2)c1	-7.46*	-7.46

Compound activity: PubChem, Johns Hopkins Ion Channel Center
